# About 8,800 targets were measured; listed, in parts, are those with a hit and a random draw of the rest. About 0.5% of all pairs of compound and target were hits. Unmarked numbers belong to inactive results.
# Tests used:
# Experiment in all cases: log2 fold change, soluble protein after heating vs DMSO (PISA); higher = thermal stabilisation; K562 lysate, 10 uM; active = over 0.2 and 3.5 SD of the protein, either way, in both replicates (recomputed)
# erlotinib = compound: C#Cc1cccc(Nc2ncnc3cc(OCCOC)c(OCCOC)cc23)c1 [erlotinib]
# Summary of the method: (§1)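 Quantification was by TMTpro 16plex LC-MS/MS with equalised channel sums, applied to the supernatant after 21,000xg for 90 min. Samples were crude K562 extract at 1 mg/mL protein in PBS pH 7.4 with 1 mM MgCl2, treated with 10 μM compound for 30 min, heated for 3 min across 48°C-58°C, pooled and brought to 0.5% NP-40 at 4°C. Values are log-two fold changes in thermal stability relative to solvent controls, from duplicates.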
# [1] = compound: C/C(=N\NC(=O)C1=CC(=CC=C1)S(=O)(=O)N2CCOCC2)/C3=C(C=CC(=C3)Cl)O
# Summary of the method: as §1
# [2] = compound: C1=CC(=CC=C1C2=NC3=C(N2)C=C(C=C3)C(=O)N)OC4=CC=C(C=C4)Cl
# Summary of the method: as §1
# [3] = compound: C1=CC2=C(C=CC(=C2)/C=C\3/C(=O)NC(=NCC4=CC=CS4)S3)N=C1
# Summary of the method: as §1
# [4] = compound: C1=CC2=NC=CN=C2C=C1/C=C/3\C(=O)NC(=O)S3
# Summary of the method: as §1
# [5] = compound: C1=CC=C(C=C1)C2=NC(=C(N2)C3=CC=NC=C3)C4=CC(=C(C=C4)Cl)O
# Summary of the method: as §1
# [6] = compound: C1=CC=C2C(=C1)C3=NNC4=CC=CC(=C43)C2=O
# Summary of the method: as §1
# [7] = compound: C1CCN(C1)C(=O)NC2=CC=CC(=C2)NC3=NC=C(C(=N3)NCCC4=CN=CN4)Br
# Summary of the method: as §1
# [8] = compound: C1CN(CCC1(CC2=CC=C(C=C2)Cl)N)C3=NC=NC4=C3C=CN4
# Summary of the method: as §1
# IRAK-1-4 Inhibitor I = compound: C1COCCN1CCN2C3=CC=CC=C3N=C2NC(=O)C4=CC(=CC=C4)[N+](=O)[O-] [IRAK-1-4 Inhibitor I]
# Summary of the method: as §1
# Chain of UniProt Q14203 (Q14203 whole entry, looked up): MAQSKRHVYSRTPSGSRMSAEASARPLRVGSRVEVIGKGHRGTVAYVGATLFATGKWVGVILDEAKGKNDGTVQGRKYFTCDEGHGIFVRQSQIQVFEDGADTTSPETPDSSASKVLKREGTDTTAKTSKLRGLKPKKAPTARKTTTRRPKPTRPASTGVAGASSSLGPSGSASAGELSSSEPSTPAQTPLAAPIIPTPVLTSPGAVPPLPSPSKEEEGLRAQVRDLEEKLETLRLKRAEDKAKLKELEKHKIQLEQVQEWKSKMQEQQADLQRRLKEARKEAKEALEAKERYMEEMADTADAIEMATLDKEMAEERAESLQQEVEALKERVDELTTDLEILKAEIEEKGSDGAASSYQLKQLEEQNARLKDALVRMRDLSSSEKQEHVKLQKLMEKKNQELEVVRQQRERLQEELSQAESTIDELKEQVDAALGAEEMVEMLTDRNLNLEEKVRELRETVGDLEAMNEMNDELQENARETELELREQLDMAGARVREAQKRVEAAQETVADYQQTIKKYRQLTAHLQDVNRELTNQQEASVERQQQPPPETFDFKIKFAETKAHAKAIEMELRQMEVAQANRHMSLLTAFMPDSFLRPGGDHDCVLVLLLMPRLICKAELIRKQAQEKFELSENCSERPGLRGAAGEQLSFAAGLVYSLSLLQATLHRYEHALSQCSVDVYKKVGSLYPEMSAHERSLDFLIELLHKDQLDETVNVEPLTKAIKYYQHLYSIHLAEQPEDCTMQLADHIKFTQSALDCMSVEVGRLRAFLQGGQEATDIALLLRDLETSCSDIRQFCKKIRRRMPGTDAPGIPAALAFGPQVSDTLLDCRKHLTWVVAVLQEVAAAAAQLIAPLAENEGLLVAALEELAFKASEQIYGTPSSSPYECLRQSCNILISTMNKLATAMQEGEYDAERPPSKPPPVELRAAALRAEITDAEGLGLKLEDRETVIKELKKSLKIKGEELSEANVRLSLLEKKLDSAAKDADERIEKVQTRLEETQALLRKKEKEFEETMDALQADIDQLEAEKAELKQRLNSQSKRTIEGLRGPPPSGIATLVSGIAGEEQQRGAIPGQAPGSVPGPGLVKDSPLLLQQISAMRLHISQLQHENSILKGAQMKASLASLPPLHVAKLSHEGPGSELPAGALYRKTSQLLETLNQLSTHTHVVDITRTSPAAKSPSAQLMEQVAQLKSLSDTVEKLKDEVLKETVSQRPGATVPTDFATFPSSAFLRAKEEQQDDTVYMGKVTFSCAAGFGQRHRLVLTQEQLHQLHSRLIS
# Chain of UniProt Q8WYQ5 (Q8WYQ5 whole entry, looked up): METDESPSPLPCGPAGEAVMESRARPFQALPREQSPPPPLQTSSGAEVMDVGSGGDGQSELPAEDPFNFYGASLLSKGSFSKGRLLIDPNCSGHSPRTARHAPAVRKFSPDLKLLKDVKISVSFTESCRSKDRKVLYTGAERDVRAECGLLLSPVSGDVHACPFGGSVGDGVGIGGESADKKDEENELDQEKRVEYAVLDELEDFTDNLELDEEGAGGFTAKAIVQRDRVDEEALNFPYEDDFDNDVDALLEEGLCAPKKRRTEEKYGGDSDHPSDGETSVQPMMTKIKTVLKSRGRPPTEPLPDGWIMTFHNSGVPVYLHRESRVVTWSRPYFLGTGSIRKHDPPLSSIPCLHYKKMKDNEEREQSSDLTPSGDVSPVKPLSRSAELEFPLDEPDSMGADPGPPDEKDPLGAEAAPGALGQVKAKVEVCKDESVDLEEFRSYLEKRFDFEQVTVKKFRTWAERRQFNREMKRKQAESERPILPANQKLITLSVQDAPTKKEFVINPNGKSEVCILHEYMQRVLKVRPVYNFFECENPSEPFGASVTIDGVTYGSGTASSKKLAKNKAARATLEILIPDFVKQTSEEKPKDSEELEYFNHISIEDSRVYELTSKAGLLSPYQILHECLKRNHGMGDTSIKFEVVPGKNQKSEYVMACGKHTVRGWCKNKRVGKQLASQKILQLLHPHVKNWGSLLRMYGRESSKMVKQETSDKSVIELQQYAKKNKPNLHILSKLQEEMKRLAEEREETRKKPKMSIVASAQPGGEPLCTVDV
# Chain of UniProt Q9UBM7 (Q9UBM7 whole entry, looked up): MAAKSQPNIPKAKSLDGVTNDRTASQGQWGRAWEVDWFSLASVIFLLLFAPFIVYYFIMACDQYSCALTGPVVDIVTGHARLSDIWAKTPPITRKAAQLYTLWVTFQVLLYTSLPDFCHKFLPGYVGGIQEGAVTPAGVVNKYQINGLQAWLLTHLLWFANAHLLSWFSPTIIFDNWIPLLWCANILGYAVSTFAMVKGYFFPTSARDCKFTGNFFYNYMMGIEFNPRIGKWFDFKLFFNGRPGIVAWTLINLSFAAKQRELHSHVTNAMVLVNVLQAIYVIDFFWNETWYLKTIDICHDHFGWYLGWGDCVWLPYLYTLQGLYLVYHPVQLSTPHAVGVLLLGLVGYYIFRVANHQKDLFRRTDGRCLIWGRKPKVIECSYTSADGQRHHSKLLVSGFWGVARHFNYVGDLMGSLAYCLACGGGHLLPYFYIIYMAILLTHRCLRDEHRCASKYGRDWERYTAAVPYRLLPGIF
# Chain of UniProt Q96LJ7 (Q96LJ7 whole entry, looked up): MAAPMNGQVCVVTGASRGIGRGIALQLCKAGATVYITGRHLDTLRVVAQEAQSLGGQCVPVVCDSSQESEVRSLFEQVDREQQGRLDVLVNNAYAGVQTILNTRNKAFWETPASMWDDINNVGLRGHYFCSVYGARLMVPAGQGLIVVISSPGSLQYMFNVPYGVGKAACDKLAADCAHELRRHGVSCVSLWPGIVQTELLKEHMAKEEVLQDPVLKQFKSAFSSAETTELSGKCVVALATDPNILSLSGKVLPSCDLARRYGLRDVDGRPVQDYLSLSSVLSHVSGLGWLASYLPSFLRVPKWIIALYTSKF
# Chain of UniProt P09543 (P09543 whole entry, looked up): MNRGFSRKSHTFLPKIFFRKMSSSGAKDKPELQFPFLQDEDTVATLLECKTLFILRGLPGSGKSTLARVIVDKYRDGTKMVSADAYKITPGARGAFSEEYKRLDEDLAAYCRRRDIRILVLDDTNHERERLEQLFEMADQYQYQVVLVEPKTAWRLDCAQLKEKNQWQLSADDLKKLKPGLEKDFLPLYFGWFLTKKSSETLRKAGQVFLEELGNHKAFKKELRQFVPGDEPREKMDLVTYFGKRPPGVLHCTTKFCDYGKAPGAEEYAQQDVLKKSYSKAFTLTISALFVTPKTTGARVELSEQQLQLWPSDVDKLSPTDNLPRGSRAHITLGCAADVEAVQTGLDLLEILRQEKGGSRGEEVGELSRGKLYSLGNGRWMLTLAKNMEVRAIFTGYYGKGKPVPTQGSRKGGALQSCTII
# Chain of UniProt Q13217 (Q13217 whole entry, looked up): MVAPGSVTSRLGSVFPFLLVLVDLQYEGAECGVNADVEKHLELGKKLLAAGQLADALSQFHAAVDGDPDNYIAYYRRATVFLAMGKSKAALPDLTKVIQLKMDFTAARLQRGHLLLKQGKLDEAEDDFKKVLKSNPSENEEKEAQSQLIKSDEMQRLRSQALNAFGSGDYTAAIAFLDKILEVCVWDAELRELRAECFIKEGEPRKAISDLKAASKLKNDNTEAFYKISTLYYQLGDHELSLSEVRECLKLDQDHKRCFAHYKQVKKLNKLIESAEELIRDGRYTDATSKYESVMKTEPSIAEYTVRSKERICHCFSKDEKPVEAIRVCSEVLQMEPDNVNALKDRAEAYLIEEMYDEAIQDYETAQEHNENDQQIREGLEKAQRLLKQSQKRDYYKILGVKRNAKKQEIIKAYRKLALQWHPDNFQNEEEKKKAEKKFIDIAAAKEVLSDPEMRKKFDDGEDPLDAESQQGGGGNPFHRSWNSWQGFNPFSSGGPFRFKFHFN
# Chain of UniProt O14757 (O14757 whole entry, looked up): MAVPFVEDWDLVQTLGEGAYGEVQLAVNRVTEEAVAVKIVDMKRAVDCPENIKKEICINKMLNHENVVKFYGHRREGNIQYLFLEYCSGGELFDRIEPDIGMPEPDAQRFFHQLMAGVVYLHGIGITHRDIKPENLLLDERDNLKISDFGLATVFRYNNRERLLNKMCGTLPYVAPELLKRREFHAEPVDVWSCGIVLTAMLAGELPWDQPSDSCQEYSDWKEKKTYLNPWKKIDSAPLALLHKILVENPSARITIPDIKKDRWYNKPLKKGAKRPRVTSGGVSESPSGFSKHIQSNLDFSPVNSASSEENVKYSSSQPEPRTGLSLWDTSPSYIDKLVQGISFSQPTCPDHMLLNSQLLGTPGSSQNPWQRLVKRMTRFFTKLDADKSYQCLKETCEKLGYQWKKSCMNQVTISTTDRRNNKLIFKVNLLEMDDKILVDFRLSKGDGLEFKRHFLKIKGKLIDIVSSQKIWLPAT
# Chain of UniProt Q8TB03 (Q8TB03 whole entry, looked up): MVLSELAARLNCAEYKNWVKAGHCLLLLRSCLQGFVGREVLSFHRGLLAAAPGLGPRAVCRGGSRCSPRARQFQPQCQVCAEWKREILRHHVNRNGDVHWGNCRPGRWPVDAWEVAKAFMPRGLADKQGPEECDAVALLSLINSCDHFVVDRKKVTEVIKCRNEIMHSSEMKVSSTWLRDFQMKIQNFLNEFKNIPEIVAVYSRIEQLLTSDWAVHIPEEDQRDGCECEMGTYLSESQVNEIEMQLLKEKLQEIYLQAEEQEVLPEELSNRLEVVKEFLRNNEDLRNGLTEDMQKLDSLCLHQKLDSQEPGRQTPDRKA
# Chain of UniProt P19784 (P19784 whole entry, looked up): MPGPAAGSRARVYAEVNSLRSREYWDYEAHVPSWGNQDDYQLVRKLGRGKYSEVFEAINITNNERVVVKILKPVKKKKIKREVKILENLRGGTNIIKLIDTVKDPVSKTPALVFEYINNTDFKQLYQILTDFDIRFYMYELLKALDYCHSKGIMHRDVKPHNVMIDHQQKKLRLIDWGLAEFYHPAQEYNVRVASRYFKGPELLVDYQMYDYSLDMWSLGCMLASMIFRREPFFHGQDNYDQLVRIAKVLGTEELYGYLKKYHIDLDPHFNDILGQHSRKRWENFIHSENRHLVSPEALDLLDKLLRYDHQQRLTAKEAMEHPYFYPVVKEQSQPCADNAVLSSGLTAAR
Target,log2 fold change (erlotinib),log2 fold change [1],log2 fold change [2],log2 fold change [3],log2 fold change [4],log2 fold change [5],log2 fold change [6],log2 fold change [7],log2 fold change [8],log2 fold change (IRAK-1-4 Inhibitor I)
CTNND1 isoform 3 (UniProt O60716),-0.002,-0.039,-0.024,-0.045,0.003,0.087,-0.093,0.009,0.022,0.004
CSNK2A2 (UniProt P19784),0,-0.209,-0.015,0.383,0.699 (active),0.032,0.375,0.277,0.024,0.022
CXXC1 isoform 2 (UniProt Q9P0U4),0.02,-0.031,-0.051,0.029,-0.085,-0.036,-0.088,0.082,0.04,0.059
CHMP4A isoform 2 (UniProt Q9BY43),-0.046,0.008,0.018,-0.01,-0.018,0.021,0.033,0.014,-0.007,-0.016
DOCK7 (UniProt Q96N67),0.078,0.009,-0.045,-0.041,-0.126,0.014,-0.023,-0.003,0.016,0.024
DHRS1 (UniProt Q96LJ7),0.024,0.898 (active),-0.017,-0.008,-0.036,0.654 (active),0.05,-0.052,0.105,-0.051
DMXL1 (UniProt Q9Y485),0.006,0.016,-0.015,-0.017,-0.024,-0.008,-0.026,-0.013,-0.001,0.016
DLG3 isoform 2 (UniProt Q92796),-0.048,-0.085,0.073,0.002,-0.046,-0.012,-0.013,0.019,-0.001,-0.056
COQ9 (UniProt O75208),-0.015,-0.075,-0.001,0.041,0.046,0,-0.029,-0.02,0.029,-0.011
COG7 (UniProt P83436),0.026,-0.007,-0.025,0.034,0.012,0.006,-0.037,-0.022,0.05,-0.039
CNIH4 (UniProt Q9P003),0.049,-0.139,-0.06,0.129,-0.071,-0.022,-0.162,0.01,-0.131,-0.078
DNM2 (UniProt P50570),0.045,-0.009,0.049,0.013,0.029,0.003,-0.049,-0.022,-0.008,0
DDB2 (UniProt Q92466),-0.007,-0.028,0.07,0.052,0.064,-0.024,0,-0.075,-0.041,0.026
CHEK1 (UniProt O14757),-0.048,-0.057,0,0.27 (active),0.008,0.023,0.06,-0.108,0.02,-0.011
DHCR7 (UniProt Q9UBM7),-0.051,0.081,-0.153,-0.016,0.033,-0.024,-0.019,-0.058,0.075,0.007
DNAJC5 (UniProt Q9H3Z4),-0.003,0.037,-0.018,-0.021,0.053,0.033,0,0.049,-0.005,-0.012
COPZ1 isoform 4 (UniProt P61923),-0.029,0.065,-0.05,-0.036,-0.142,-0.006,0,-0.08,-0.028,-0.015
CUX1 isoform 3 (UniProt P39880),-0.015,-0.017,-0.007,0.03,-0.049,-0.039,0.003,-0.004,0.07,0.014
CHORDC1 (UniProt Q9UHD1),0.015,0.007,0.017,0.001,0.004,0.002,0.005,-0.007,0.015,-0.016
CNP (UniProt P09543),-0.005,-0.066,0.002,-0.012,-0.022,0.007,-0.004,-0.016,0,-0.002
CMIP (UniProt Q8IY22),0.003,0.05,-0.008,0.055,0.035,0.023,-0.067,-0.001,-0.023,-0.011
DCTN1 (UniProt Q14203),0.007,-0.001,-0.001,-0.001,0.019,-0.001,-0.023,0,-0.003,-0.005
CXorf38 (UniProt Q8TB03),0.068,0.067,-0.003,0.01,0.042,0.013,0.012,-0.058,-0.031,0.026
CNOT6L (UniProt Q96LI5),-0.011,0,0.007,-0.02,0.007,-0.04,-0.042,-0.018,-0.012,0.002
DNAJC3 (UniProt Q13217),-0.002,-0.057,0.06,0.008,-0.021,-0.032,-0.02,-0.033,-0.047,0.011
DGCR8 (UniProt Q8WYQ5),0.045,-0.026,0.019,0.023,-0.057,0.002,-0.011,-0.019,0,-0.038
DDX39A (UniProt O00148),0.023,-0.095,-0.045,-0.001,-0.003,0.008,-0.026,-0.02,0.009,0.014
CSNK1A1 (UniProt P48729),-0.027,-0.106,0.093,0.028,0.013,0.217,0.406 (active),-0.082,-0.032,-0.038
DDX54 isoform 2 (UniProt Q8TDD1),-0.088,-0.36,-0.038,-0.035,-0.191,-0.001,-0.054,0.069,0.014,-0.058
